Experimental findings from paper PMC7862700, “An all-to-all approach to the identification of sequence-specific readers for epigenetic DNA modifications on cytosine” are described below.

Assay in all cases: DAPPL (digital affinity profiling via proximity ligation, sequencing); 10 mM Tris-HCl pH 7.5, 50 mM NaCl, 1 mM DTT, 4% glycerol, room temperature, 30 min; GST-TFs on glutathione beads, 16-mer random dsDNA library, 0.1% formaldehyde crosslink after washing; high values mean tight binding
What all share (conditions): protein: recombinant; tags: N-terminal GST; dsDNA, one strand shown

One assay deals with T1, FLI1 (Homo sapiens, UniProt Q01543 1-452).
T1 sequence: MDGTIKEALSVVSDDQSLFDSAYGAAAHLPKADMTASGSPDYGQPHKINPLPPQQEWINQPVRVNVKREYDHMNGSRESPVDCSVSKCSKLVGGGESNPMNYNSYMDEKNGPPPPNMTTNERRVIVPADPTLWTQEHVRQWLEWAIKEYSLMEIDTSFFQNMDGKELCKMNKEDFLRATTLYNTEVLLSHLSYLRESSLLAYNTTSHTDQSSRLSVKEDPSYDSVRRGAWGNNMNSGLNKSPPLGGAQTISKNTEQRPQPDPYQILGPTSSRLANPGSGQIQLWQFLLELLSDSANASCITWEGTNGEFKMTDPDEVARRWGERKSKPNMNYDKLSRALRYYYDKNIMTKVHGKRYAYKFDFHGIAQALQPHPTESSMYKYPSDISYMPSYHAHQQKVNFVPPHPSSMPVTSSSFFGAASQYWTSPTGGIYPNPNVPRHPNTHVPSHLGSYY
A digest of the protocol: (§1)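 After expression in yeast as GST fusions, human transcription factors were bound to glutathione beads, DNA-barcoded and mixed with a tag-only sample. The pools were incubated with 200 nmole of a 16-mer random double-stranded DNA library in Tris/NaCl/DTT/glycerol buffer (30 min, room temperature), washed and crosslinked with 0.1% formaldehyde. Proximity ligation with BsaI/T4 ligase ran for 1 h at 37 °C, before PCR amplification and sequencing on an Illumina NextSeq500. Binding signal is a hexamer's read frequency for a factor divided by its frequency for the tag-only sample.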

The target of the next assay is T2, ELK1 (Homo sapiens, UniProt P19419 1-428).
T2 sequence: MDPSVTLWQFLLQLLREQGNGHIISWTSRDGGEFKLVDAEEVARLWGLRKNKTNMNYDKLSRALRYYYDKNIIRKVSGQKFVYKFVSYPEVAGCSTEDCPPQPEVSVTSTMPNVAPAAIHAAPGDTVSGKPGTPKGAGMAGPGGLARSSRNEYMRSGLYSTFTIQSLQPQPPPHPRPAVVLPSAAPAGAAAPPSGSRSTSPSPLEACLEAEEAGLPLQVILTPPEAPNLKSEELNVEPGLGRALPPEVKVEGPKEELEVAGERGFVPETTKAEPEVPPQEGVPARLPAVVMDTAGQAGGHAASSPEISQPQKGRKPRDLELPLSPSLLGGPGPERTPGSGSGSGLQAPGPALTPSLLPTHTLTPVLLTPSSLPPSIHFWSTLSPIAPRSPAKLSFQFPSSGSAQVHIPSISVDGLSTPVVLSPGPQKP
Summed up:
as §1

The target in another assay is T3, GABPA (Homo sapiens, UniProt Q06546 1-454).
T3 sequence: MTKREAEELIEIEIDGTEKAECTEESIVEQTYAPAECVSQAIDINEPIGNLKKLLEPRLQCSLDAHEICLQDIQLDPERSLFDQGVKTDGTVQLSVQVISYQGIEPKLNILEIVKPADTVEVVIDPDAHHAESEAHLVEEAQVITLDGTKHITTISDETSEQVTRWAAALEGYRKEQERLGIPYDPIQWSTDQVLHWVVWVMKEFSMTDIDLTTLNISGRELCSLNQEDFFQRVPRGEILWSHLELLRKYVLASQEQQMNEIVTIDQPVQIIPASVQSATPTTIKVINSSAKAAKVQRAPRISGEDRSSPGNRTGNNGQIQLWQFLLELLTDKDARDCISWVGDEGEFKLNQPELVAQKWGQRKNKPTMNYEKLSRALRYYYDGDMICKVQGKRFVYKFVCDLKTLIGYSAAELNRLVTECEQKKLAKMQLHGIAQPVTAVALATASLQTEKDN
A digest of the protocol:
as §1

A further assay addresses T4, ERG (Homo sapiens, UniProt P11308 1-479).
T4 sequence: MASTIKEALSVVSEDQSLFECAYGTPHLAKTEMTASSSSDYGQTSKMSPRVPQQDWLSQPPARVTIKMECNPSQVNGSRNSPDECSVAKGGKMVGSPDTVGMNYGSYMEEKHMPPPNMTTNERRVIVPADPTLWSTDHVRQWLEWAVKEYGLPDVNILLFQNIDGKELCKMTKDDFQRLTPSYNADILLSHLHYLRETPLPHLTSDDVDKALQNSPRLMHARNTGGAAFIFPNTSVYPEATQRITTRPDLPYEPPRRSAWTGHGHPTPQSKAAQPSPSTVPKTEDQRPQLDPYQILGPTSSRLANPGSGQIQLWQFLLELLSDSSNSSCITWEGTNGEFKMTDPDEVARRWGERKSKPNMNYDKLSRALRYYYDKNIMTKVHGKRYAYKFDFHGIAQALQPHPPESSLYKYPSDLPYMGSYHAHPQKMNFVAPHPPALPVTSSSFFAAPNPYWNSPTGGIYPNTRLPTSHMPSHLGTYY
A digest of the protocol:
as §1

A further assay deals with ELF1 (Homo sapiens, UniProt P32519 1-619). Summed up:
as §1

In another assay the target is T5, EHF (Homo sapiens, UniProt Q9NZC4 1-300).
T5 sequence: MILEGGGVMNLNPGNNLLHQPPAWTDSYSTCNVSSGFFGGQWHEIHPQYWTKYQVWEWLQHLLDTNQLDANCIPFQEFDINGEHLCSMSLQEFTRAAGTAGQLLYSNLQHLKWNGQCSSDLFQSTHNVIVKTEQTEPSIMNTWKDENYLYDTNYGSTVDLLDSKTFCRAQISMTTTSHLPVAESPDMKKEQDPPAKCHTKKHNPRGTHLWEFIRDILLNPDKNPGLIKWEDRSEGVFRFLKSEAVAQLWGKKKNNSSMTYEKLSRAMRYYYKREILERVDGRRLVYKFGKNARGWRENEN
Summed up:
as §1

The next assay deals with SPI1 (Homo sapiens, UniProt P17947 1-270). A digest of the protocol: as §1
A further assay addresses SPIB (Homo sapiens, UniProt Q01892 1-262). Summed up: as §1
The next assay has as its target T6, FEV (Homo sapiens, UniProt Q99581 1-238).
T6 sequence: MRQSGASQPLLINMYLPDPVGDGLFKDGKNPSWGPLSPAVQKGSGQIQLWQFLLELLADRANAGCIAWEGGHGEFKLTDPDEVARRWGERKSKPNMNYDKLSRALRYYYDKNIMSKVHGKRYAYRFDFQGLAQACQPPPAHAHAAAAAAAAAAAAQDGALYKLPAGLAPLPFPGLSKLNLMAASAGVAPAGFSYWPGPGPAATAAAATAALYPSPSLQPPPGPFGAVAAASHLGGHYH
A digest of the protocol: as §1

The next assay addresses ETV5 (Homo sapiens, UniProt P41161 1-510). A digest of the protocol: as §1
Another assay has as its target T7, SPIC (Homo sapiens, UniProt Q8N5J4 1-248).
T7 sequence: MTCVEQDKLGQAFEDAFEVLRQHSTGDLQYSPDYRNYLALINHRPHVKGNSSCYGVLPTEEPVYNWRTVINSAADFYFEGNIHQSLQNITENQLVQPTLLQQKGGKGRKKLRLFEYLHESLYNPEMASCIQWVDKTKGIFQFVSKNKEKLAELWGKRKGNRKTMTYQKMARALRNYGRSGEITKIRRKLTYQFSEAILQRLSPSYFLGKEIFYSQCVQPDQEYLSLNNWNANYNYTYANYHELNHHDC
A digest of the protocol:
as §1

A further assay has as its target ELF4 (Homo sapiens, UniProt Q99607 1-663). Summed up:
as §1

For another assay, the target named is ETV1 (Homo sapiens, UniProt P50549 1-477). A digest of the protocol: as §1
For a further assay, the target named is T8, ETV3L (Homo sapiens, UniProt Q6ZN32 1-361).
T8 sequence: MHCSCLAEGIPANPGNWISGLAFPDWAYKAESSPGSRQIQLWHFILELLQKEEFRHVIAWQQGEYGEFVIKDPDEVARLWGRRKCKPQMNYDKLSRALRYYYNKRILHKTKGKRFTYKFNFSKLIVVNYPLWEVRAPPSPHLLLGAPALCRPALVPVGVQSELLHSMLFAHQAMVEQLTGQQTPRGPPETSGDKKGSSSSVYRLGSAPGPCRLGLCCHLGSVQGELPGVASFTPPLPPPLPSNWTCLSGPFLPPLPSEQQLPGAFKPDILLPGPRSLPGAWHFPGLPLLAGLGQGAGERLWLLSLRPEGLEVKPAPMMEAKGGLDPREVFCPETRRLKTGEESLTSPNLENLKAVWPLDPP
A digest of the protocol: as §1

The target of a further assay is T9, ETS2 (Homo sapiens, UniProt P15036 1-469).
T9 sequence: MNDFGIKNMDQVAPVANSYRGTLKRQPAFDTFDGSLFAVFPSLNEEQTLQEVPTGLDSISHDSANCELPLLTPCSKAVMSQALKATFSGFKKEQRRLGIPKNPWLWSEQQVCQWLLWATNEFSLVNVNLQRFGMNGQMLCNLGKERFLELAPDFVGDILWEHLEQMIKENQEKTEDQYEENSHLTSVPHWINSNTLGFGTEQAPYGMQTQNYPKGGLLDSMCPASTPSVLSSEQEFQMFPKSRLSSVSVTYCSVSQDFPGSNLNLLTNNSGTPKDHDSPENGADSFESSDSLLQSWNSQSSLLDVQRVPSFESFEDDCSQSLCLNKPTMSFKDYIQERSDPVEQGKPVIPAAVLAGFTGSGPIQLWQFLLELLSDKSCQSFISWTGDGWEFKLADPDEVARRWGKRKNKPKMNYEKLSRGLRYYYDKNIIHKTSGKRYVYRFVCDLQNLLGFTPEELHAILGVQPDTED
Summed up: as §1

The target in another assay is T10, ELF5 (Homo sapiens, UniProt Q9UKW6-2 1-255).
T10 sequence: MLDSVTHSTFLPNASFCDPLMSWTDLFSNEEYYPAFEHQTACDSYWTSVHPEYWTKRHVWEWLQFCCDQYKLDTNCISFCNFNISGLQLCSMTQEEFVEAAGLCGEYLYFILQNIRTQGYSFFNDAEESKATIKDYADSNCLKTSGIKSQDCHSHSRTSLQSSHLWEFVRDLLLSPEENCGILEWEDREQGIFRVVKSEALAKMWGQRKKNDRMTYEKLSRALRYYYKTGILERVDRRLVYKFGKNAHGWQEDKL
A digest of the protocol:
as §1

The next assay has as its target T11, ETV3 (Homo sapiens, UniProt P41162-2 1-143).
T11 sequence: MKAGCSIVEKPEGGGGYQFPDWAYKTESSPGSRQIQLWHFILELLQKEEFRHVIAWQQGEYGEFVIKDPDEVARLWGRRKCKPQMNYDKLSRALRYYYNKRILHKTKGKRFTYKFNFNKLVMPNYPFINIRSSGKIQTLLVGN
Summed up:
as §1

ETV5, sequence (P41161 whole entry): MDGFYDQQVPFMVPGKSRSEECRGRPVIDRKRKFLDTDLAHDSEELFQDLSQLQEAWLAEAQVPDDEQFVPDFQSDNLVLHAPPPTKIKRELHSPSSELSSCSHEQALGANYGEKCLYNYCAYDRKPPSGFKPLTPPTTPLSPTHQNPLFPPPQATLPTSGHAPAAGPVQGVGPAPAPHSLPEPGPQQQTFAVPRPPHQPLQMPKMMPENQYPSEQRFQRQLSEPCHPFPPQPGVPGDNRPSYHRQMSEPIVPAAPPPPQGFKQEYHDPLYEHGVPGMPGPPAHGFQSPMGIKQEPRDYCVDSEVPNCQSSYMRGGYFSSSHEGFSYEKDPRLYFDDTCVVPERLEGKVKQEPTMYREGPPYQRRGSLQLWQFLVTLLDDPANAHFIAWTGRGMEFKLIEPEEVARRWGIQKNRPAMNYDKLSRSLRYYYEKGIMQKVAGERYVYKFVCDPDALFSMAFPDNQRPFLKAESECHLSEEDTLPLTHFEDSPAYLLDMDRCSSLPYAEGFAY
ELF4, sequence (Q99607 whole entry): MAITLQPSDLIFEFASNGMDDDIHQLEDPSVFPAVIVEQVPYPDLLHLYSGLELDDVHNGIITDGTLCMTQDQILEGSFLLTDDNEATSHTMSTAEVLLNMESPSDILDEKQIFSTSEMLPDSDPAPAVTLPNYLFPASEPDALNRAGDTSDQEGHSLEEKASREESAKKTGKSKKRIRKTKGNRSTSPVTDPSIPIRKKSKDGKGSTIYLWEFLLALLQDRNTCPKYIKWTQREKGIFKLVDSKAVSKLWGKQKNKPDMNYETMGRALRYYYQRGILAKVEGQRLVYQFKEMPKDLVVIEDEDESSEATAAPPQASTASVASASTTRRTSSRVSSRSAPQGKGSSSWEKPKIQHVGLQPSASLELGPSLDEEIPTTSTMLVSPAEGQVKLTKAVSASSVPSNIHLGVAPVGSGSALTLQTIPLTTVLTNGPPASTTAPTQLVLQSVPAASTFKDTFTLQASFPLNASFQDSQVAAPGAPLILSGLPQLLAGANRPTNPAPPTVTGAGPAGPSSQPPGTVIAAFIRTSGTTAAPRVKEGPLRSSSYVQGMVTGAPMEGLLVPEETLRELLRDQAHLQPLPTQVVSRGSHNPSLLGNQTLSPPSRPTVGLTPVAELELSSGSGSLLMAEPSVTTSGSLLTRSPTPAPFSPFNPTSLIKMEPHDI
ETV1, sequence (P50549 whole entry): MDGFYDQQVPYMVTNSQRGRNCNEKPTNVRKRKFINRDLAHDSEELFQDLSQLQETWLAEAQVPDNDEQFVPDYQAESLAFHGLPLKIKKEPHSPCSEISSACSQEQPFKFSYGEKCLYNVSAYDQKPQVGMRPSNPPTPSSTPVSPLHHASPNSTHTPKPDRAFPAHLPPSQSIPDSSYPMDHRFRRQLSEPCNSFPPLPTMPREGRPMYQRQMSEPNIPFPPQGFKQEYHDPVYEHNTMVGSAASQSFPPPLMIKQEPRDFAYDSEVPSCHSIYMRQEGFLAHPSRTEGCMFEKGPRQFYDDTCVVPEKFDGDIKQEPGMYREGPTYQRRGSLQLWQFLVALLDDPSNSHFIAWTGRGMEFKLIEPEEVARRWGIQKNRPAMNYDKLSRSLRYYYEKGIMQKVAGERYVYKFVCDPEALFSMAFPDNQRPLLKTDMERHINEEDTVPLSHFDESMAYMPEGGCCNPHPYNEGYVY
SPIB, sequence (Q01892 whole entry): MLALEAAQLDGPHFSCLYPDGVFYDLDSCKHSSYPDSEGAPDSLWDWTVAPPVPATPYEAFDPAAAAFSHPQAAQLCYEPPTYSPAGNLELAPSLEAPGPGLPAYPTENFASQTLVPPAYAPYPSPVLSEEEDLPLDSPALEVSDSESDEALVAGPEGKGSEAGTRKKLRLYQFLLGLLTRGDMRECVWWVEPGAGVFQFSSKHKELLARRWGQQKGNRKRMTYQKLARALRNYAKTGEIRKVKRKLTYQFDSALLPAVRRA
ELF1, sequence (P32519 whole entry): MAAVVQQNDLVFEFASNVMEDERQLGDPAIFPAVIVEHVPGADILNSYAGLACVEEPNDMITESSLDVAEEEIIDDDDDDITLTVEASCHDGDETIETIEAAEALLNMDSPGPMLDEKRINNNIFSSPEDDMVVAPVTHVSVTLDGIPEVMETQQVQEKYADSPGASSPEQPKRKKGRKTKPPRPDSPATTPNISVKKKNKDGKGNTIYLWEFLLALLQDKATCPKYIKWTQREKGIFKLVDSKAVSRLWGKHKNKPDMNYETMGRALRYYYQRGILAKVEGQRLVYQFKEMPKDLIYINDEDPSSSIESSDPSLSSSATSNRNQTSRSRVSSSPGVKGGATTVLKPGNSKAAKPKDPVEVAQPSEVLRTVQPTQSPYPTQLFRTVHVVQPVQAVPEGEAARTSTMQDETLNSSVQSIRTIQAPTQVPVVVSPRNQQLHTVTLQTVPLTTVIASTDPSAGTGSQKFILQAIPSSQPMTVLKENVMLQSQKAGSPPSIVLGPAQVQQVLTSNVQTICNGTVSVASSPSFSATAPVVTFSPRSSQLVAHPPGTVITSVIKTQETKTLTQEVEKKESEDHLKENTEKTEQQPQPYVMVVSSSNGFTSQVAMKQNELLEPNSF

With GGGTTC, the binding signal with FLI1 is 1.06 fold enrichment (6-mer frequency, TF over GST control); with ELK1 it was 1.02 fold enrichment (6-mer frequency, TF over GST control); in the assay with GABPA, 1.01 fold enrichment (6-mer frequency, TF over GST control); with ERG, 1.04 fold enrichment (6-mer frequency, TF over GST control); with ELF1 it was 1.11 fold enrichment (6-mer frequency, TF over GST control); with EHF, 1.02 fold enrichment (6-mer frequency, TF over GST control). In addition, the binding signal with SPI1 is 1.11 fold enrichment (6-mer frequency, TF over GST control); in the assay with SPIB it was 1.09 fold enrichment (6-mer frequency, TF over GST control); with FEV, 1.03 fold enrichment (6-mer frequency, TF over GST control); in the assay with ETV5, 1.08 fold enrichment (6-mer frequency, TF over GST control); with SPIC, 1.02 fold enrichment (6-mer frequency, TF over GST control); with ELF4, 1.12 fold enrichment (6-mer frequency, TF over GST control). The binding signal with ETV1 was 1.08 fold enrichment (6-mer frequency, TF over GST control); with ETV3L, 1.09 fold enrichment (6-mer frequency, TF over GST control); in the assay with ETS2, 1.07 fold enrichment (6-mer frequency, TF over GST control); with ELF5 it was 1.1 fold enrichment (6-mer frequency, TF over GST control); with ETV3 it was 1.1 fold enrichment (6-mer frequency, TF over GST control).
